What all share (test): DAPPL (digital affinity profiling via proximity ligation, sequencing); 10 mM Tris-HCl pH 7.5, 50 mM NaCl, 1 mM DTT, 4% glycerol, room temperature, 30 min; GST-TFs on glutathione beads, 16-mer random dsDNA library, 0.1% formaldehyde crosslink after washing; high values mean tight binding
The target in one assay is T1, FEV (Homo sapiens, UniProt Q99581 1-238).
T1 sequence: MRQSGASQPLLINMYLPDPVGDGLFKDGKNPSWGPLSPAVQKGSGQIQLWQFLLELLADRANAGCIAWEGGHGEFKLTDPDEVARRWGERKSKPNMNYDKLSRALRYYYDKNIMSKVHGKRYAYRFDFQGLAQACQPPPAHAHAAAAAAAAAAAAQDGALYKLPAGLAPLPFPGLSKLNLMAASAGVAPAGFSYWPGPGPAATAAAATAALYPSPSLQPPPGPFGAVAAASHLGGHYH
Conditions: protein: recombinant; tags: N-terminal GST; dsDNA, one strand shown. An outline of the steps: (§1)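 A tag-only sample was pooled with DNA-barcoded human transcription factors that had been expressed in yeast as GST fusions and captured on glutathione beads. The pools were incubated for 30 min at room temperature with 200 nmole of a random double-stranded 16-mer DNA library in Tris/NaCl/DTT/glycerol buffer, then washed, crosslinked with 0.1% formaldehyde, proximity-ligated (BsaI/T4 ligase, 1 h, 37 °C), PCR-amplified and sequenced on an Illumina NextSeq500. Binding signal is each hexamer's read frequency for a factor divided by its frequency for the tag-only sample.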

The next assay addresses ETV5 (Homo sapiens, UniProt P41161 1-510). Conditions: protein: recombinant; tags: N-terminal GST; dsDNA, one strand shown. A digest of the protocol:
as §1

Another assay has as its target HSF1 (Homo sapiens, UniProt Q00613 1-529). Conditions: protein: recombinant; tags: N-terminal GST; chain copies: 3; dsDNA, one strand shown. An outline of the steps: as §1
In a further assay the target is T2, SPIC (Homo sapiens, UniProt Q8N5J4 1-248).
T2 sequence: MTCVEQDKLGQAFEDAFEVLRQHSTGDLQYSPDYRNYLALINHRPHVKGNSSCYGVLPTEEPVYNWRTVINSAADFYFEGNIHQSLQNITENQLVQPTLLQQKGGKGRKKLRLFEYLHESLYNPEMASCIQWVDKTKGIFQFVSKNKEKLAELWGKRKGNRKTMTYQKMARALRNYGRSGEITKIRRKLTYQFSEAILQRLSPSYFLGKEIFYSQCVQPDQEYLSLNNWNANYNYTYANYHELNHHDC
Conditions: protein: recombinant; tags: N-terminal GST; dsDNA, one strand shown. An outline of the steps:
as §1

The target in another assay is ELF4 (Homo sapiens, UniProt Q99607 1-663). Conditions: protein: recombinant; tags: N-terminal GST; dsDNA, one strand shown. A digest of the protocol:
as §1

A further assay deals with T3, ELK4 (Homo sapiens, UniProt P28324-2 1-405).
T3 sequence: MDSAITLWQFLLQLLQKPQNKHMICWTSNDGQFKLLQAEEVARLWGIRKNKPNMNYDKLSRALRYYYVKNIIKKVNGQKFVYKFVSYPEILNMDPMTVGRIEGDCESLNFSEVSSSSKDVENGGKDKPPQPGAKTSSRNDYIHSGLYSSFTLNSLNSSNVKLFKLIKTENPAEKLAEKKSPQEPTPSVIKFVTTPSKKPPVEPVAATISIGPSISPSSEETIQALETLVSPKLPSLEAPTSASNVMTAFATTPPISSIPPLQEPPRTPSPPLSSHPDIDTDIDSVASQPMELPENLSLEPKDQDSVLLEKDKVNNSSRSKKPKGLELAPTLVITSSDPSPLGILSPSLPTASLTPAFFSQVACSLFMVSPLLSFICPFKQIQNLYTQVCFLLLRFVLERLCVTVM
Conditions: protein: recombinant; tags: N-terminal GST; dsDNA, one strand shown. An outline of the steps:
as §1

Another assay has as its target T4, ETV2 (Homo sapiens, UniProt O00321 1-342).
T4 sequence: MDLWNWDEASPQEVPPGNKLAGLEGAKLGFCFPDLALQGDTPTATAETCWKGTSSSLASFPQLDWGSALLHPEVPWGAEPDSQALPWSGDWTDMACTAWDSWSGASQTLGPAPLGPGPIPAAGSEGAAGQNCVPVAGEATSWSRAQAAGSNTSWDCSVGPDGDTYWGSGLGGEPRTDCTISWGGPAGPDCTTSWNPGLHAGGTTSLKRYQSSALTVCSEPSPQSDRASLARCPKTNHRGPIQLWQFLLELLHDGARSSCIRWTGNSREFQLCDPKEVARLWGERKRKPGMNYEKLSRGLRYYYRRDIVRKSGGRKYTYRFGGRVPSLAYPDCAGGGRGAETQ
Conditions: protein: recombinant; tags: N-terminal GST; dsDNA, one strand shown. An outline of the steps:
as §1

The next assay concerns the target T5, ELF3 (Homo sapiens, UniProt P78545 1-371).
T5 sequence: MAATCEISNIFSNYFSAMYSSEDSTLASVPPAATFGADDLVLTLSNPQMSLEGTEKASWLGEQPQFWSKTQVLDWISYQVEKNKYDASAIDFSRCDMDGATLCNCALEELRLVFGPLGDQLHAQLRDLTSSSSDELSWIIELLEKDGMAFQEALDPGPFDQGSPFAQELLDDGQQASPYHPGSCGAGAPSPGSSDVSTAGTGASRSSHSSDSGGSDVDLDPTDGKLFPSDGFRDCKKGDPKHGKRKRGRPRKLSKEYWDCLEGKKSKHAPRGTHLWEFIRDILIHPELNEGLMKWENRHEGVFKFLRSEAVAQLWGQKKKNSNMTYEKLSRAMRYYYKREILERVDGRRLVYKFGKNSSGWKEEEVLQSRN
Conditions: protein: recombinant; tags: N-terminal GST; dsDNA, one strand shown. An outline of the steps: as §1

The target in the next assay is CRX (Homo sapiens, UniProt O43186 1-299). Conditions: protein: recombinant; tags: N-terminal GST; dsDNA, one strand shown. An outline of the steps: as §1
The target of another assay is ETV1 (Homo sapiens, UniProt P50549 1-477). Conditions: protein: recombinant; tags: N-terminal GST; dsDNA, one strand shown. A digest of the protocol:
as §1

A further assay deals with T6, ERF (Homo sapiens, UniProt P50548 1-548).
T6 sequence: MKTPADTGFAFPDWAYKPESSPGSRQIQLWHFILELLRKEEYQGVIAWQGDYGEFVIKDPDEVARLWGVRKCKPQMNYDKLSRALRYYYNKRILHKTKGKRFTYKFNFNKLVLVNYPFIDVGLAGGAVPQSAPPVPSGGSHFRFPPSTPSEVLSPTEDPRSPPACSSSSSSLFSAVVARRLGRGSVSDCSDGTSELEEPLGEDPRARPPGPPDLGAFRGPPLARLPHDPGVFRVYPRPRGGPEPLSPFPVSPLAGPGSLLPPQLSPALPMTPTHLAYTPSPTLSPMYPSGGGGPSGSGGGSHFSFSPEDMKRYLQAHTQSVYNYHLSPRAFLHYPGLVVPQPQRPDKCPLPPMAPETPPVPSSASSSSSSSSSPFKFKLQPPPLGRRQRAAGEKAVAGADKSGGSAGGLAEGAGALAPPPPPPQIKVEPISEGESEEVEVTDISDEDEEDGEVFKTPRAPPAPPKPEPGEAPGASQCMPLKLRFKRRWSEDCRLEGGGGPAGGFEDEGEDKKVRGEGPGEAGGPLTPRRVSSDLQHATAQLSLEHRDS
Conditions: protein: recombinant; tags: N-terminal GST; dsDNA, one strand shown. A digest of the protocol: as §1

The next assay has as its target T7, ETV3L (Homo sapiens, UniProt Q6ZN32 1-361).
T7 sequence: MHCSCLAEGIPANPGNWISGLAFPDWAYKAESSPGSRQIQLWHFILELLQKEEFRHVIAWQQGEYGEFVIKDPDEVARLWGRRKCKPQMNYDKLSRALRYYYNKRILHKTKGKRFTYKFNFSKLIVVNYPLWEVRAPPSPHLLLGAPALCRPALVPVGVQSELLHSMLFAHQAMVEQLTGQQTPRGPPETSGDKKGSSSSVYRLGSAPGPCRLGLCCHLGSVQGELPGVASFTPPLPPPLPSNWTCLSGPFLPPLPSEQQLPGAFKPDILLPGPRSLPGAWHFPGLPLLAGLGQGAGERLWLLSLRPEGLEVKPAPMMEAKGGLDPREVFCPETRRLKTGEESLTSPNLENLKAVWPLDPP
Conditions: protein: recombinant; tags: N-terminal GST; dsDNA, one strand shown. An outline of the steps:
as §1

In a further assay the target is T8, ETS2 (Homo sapiens, UniProt P15036 1-469).
T8 sequence: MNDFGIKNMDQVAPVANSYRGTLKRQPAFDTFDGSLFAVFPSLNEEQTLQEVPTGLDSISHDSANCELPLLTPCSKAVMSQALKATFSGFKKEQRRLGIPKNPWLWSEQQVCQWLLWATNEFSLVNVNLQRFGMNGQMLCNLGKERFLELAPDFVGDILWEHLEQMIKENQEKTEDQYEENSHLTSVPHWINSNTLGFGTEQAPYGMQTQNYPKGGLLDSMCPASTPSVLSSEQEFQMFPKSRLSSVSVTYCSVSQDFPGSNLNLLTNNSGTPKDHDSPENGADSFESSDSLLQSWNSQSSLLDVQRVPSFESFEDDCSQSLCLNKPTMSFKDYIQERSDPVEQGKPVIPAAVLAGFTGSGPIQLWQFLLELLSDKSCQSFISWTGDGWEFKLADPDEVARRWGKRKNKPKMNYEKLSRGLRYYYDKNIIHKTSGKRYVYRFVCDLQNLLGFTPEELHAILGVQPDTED
Conditions: protein: recombinant; tags: N-terminal GST; dsDNA, one strand shown. A digest of the protocol: as §1

A further assay addresses T9, SPDEF (Homo sapiens, UniProt O95238 1-335).
T9 sequence: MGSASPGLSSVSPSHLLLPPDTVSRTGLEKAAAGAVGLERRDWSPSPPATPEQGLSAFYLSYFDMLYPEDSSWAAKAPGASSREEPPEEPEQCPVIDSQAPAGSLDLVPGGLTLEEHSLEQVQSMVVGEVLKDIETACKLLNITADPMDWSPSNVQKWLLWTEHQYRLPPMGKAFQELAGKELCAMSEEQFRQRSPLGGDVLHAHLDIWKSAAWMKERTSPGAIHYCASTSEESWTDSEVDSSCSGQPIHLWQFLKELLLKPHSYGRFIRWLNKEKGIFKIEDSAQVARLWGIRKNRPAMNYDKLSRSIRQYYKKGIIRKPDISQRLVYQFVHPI
Conditions: protein: recombinant; tags: N-terminal GST; dsDNA, one strand shown. An outline of the steps:
as §1

A further assay concerns the target T10, ETV7 (Homo sapiens, UniProt Q9Y603 1-341).
T10 sequence: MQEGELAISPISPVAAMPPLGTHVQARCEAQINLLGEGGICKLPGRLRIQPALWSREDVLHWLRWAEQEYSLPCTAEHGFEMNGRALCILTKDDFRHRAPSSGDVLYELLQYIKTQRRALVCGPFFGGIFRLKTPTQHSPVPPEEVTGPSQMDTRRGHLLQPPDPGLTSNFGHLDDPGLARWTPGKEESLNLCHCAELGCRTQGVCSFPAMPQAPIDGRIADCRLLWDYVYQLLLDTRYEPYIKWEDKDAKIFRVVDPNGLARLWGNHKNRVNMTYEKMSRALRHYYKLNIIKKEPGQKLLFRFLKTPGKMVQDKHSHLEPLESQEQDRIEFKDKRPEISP
Conditions: protein: recombinant; tags: N-terminal GST; dsDNA, one strand shown. An outline of the steps:
as §1

The next assay concerns the target T11, ELF5 (Homo sapiens, UniProt Q9UKW6-2 1-255).
T11 sequence: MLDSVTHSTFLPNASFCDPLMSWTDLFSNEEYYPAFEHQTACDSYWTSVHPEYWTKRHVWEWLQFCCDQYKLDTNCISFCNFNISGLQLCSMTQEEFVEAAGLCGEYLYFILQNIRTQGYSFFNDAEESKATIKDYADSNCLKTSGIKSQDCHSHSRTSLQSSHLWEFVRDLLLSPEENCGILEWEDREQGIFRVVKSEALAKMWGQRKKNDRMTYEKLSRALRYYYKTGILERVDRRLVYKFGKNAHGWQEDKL
Conditions: protein: recombinant; tags: N-terminal GST; dsDNA, one strand shown. A digest of the protocol:
as §1

The next assay concerns the target T12, ETV3 (Homo sapiens, UniProt P41162-2 1-143).
T12 sequence: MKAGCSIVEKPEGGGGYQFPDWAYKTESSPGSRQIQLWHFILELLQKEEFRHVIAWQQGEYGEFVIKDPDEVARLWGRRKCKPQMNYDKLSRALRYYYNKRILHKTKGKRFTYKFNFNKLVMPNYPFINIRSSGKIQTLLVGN
Conditions: protein: recombinant; tags: N-terminal GST; dsDNA, one strand shown. A digest of the protocol: as §1

For another assay, the target named is ETV6 (Homo sapiens, UniProt P41212 1-452). Conditions: protein: recombinant; tags: N-terminal GST; dsDNA, one strand shown. A digest of the protocol: as §1
Chain of ETV6 (P41212 whole entry): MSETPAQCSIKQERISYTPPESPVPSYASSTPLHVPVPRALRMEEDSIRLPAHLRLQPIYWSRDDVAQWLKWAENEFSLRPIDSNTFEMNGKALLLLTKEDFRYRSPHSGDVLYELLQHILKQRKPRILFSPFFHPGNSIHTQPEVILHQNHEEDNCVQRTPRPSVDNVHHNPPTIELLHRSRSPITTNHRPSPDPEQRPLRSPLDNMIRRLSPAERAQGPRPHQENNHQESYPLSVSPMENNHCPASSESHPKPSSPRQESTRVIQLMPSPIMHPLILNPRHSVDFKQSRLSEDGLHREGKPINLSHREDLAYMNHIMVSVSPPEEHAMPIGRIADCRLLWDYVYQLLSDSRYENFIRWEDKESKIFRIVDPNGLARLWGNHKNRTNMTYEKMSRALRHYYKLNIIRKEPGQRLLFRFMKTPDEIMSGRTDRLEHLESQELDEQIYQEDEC

Chain of HSF1 (Q00613 whole entry): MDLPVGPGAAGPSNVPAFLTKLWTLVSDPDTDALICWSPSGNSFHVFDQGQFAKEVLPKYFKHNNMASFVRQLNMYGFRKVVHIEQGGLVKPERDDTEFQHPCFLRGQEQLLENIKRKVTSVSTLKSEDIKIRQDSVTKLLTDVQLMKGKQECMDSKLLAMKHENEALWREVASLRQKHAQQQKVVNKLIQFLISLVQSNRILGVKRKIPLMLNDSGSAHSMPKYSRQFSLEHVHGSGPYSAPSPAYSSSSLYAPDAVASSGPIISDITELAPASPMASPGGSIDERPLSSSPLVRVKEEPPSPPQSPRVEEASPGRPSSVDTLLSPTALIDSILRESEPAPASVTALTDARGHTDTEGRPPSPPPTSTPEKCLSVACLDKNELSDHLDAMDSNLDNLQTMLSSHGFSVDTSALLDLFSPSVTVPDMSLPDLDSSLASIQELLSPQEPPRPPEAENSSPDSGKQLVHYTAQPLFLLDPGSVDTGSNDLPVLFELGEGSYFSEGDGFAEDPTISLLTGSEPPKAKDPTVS
Chain of ETV1 (P50549 whole entry): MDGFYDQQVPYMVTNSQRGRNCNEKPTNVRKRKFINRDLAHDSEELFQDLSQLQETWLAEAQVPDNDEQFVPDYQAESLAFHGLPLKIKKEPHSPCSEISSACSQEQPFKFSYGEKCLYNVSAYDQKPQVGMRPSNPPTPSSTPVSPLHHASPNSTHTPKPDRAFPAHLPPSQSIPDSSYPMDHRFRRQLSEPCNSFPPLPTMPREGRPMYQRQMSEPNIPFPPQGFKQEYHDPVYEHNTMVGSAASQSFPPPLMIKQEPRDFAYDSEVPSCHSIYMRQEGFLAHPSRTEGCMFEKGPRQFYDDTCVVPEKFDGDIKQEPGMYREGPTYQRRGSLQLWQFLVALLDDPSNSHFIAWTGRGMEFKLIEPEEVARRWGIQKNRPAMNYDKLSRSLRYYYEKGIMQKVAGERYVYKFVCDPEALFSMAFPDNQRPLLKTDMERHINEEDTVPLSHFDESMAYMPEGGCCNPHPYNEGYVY
Chain of CRX (O43186 whole entry): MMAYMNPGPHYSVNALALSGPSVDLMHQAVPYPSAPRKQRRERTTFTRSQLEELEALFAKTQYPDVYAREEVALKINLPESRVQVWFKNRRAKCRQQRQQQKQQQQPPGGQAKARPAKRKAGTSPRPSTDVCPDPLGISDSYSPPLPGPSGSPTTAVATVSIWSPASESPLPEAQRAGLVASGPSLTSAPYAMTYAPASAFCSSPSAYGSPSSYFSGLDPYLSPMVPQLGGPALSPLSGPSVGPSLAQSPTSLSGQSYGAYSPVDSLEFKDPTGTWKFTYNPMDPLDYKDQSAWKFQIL
Chain of ELF4 (Q99607 whole entry): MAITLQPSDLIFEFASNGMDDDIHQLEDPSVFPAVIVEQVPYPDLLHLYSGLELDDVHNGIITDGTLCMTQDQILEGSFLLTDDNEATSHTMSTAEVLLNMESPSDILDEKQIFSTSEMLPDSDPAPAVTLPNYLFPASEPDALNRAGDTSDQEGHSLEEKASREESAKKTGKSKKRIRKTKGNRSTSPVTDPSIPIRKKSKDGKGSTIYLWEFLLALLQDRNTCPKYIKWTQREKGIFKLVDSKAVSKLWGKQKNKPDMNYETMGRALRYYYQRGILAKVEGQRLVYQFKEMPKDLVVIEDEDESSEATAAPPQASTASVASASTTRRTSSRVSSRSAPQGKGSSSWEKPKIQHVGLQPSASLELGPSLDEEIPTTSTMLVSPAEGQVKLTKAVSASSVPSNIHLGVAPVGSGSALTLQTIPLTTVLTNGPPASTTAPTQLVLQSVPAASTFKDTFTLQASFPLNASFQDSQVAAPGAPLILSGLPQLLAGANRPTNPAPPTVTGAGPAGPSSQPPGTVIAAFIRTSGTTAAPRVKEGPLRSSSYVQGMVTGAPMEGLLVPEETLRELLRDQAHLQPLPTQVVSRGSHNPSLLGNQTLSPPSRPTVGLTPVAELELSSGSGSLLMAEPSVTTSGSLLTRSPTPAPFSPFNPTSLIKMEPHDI
Chain of ETV5 (P41161 whole entry): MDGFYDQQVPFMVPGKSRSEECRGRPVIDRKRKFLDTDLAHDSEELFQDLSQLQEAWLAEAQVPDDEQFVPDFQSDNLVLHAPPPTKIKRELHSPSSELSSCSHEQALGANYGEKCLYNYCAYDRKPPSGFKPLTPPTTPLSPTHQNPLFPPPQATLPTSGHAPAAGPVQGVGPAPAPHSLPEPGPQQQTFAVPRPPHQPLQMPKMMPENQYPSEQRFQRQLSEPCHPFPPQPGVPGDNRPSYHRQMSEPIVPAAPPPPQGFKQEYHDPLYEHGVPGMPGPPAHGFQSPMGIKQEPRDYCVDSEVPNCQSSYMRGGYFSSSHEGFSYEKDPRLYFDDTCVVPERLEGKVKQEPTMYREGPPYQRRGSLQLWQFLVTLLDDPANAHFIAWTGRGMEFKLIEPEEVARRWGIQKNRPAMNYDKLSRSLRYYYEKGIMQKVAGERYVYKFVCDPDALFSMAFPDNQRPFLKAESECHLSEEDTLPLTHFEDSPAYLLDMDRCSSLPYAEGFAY

On to TATCTT, for which the binding signal with FEV was 1.33 fold enrichment (6-mer frequency, TF over GST control); in the assay with ETV5, 1.22 fold enrichment (6-mer frequency, TF over GST control); with HSF1 it was 1.48 fold enrichment (6-mer frequency, TF over GST control); with SPIC it was 1.27 fold enrichment (6-mer frequency, TF over GST control); with ELF4, 1.24 fold enrichment (6-mer frequency, TF over GST control); with ELK4, 1.38 fold enrichment (6-mer frequency, TF over GST control). Further, the binding signal with ETV2 is 1.53 fold enrichment (6-mer frequency, TF over GST control); with ELF3, 1.34 fold enrichment (6-mer frequency, TF over GST control); with CRX, 1.91 fold enrichment (6-mer frequency, TF over GST control); with ETV1 it was 1.22 fold enrichment (6-mer frequency, TF over GST control); in the assay with ERF it was 1.32 fold enrichment (6-mer frequency, TF over GST control); with ETV3L, 1.41 fold enrichment (6-mer frequency, TF over GST control). Besides, the binding signal in the assay with ETS2 is 1.29 fold enrichment (6-mer frequency, TF over GST control); with SPDEF, 1.32 fold enrichment (6-mer frequency, TF over GST control); with ETV7 it was 1.22 fold enrichment (6-mer frequency, TF over GST control); with ELF5 it was 1.4 fold enrichment (6-mer frequency, TF over GST control); in the assay with ETV3, 1.25 fold enrichment (6-mer frequency, TF over GST control); with ETV6, 1.18 fold enrichment (6-mer frequency, TF over GST control).

The record behind these values is paper PMC7862700, “An all-to-all approach to the identification of sequence-specific readers for epigenetic DNA modifications on cytosine”.
